Screen size: about 39,000 compounds; about 3,300 (8.5%) were called active. The sample as a whole holds a higher share of actives than the screen did.
These compounds were tested on HepG2 (assay: cytotoxicity call (relative viability < 0.9)). Settings: 10 µM.

| Structure (SMILES) | cytotoxicity call |
| --- | --- |
| C[C@@H]1CN([C@H](C)CO)C(=O)c2cc(NS(=O)(=O)c3ccc(F)cc3)ccc2O[C@H]1CN(C)S(C)(=O)=O | inactive |
| C[C@@H]1CN([C@@H](C)CO)C(=O)Cc2cc(NC(=O)Nc3ccc4c(c3)OCO4)ccc2O[C@H]1CN(C)Cc1ccc(-c2ccccc2)cc1 | active |
| CCCNC(=O)N[C@@H]1CC[C@@H](CC(=O)N2CCN(C)CC2)O[C@@H]1CO | inactive |
| CN(C)C(=O)Cn1c(=O)oc2ccccc21 | inactive |
| C[C@@H]1CN([C@H](C)CO)C(=O)Cc2cc(NC(=O)NC3CCCCC3)ccc2O[C@@H]1CN(C)Cc1ccc(C(F)(F)F)cc1 | inactive |
| NC(CC(=O)O)C(=O)O (stereo not given) | inactive |
| CO[C@@H]1CN(C)C(=O)c2cc(NC(C)=O)ccc2OC[C@@H](C)N(S(=O)(=O)c2cn(C)cn2)C[C@H]1C | inactive |
| COC(=O)[C@@H]1[C@@H](CO)[C@@H]2Cn3c(cccc3=O)[C@@H]2N1C(=O)C1CC1 | inactive |
| O=C(C[C@@H]1CC[C@H](NS(=O)(=O)c2ccccc2)[C@@H](CO)O1)NCc1ccncn1 | inactive |
| C[C@H](CO)N1C[C@H](C)[C@H](CN(C)C(=O)Nc2ccc(F)cc2)OCCCC[C@H](C)Oc2ccc(NC(=O)C3CCCCC3)cc2C1=O | inactive |
| C[C@@H]1CN([C@@H](C)CO)C(=O)Cc2cc(NC(=O)Nc3ccccc3)ccc2O[C@H]1CN(C)Cc1ccc(-c2ccccc2)cc1 | active |
| C[C@@H]1CN([C@@H](C)CO)C(=O)Cc2cc(NC(=O)NC3CCCCC3)ccc2O[C@@H]1CN(C)Cc1ccc(-c2ccccc2)cc1 | inactive |
| Cc1ccc(S[C@]2(C(=O)NCCCN(C)C)CC(=O)N(C3Cc4ccccc4C3)[C@@H]2c2ccc(CO)cc2I)cc1 | inactive |
| C[C@H](CO)N1C[C@H](C)[C@@H](CN(C)Cc2ccc3c(c2)OCO3)OCCCC[C@H](C)Oc2ccc(NC(=O)NC3CCCCC3)cc2C1=O | inactive |
| C[C@@H]1CN([C@H](C)CO)C(=O)c2cc(NC(=O)CCCN(C)C)ccc2O[C@H]1CN(C)S(=O)(=O)c1ccc(Cl)cc1 | inactive |
| C[C@H](CO)N1C[C@H](C)[C@H](CN(C)Cc2ccc(-c3ccccc3)cc2)Oc2ccc(NC(=O)Nc3ccc(C(F)(F)F)cc3)cc2C1=O | active |
| C[C@@H]1CCCCO[C@H](CN(C)Cc2ccccc2)[C@@H](C)CN([C@@H](C)CO)C(=O)c2cc(NC(=O)NC3CCCCC3)ccc2O1 | active |
| COCC(=O)Nc1ccc2c(c1)OC[C@@H](C)N(C(=O)c1ccccc1F)C[C@@H](C)[C@H](OC)CN(C)C2=O | inactive |
| CN1CCN(C(=O)C[C@H]2CC[C@H]3[C@@H](COC[C@H](O)CN3C(=O)C3CC3)O2)CC1 | inactive |
| Cc1ccc(S(=O)(=O)N(C)C[C@H]2Oc3ncc(Br)cc3C(=O)N([C@H](C)CO)C[C@@H]2C)cc1 | inactive |
| C[C@@H]1CN([C@H](C)CO)C(=O)c2cccc(NC(=O)Nc3ccc(F)cc3)c2O[C@@H]1CN(C)S(=O)(=O)c1cn(C)cn1 | inactive |
| C[C@H]1CN([C@@H](C)CO)C(=O)c2cc(NS(=O)(=O)c3ccc(Cl)cc3)ccc2O[C@@H]1CN(C)C(=O)Nc1ccc(C(F)(F)F)cc1 | inactive |
| COc1ccccc1OC[C@@H](O)CO | inactive |
| COc1cccc(NC(=O)N(C)C[C@@H]2Oc3ncc(C#Cc4ccncc4)cc3C(=O)N([C@@H](C)CO)C[C@H]2C)c1 | inactive |

| Structure (SMILES) | cytotoxicity call |
| --- | --- |
| COCC(=O)N(C)C[C@@H]1Oc2cc(-c3ccc(C#N)cc3)ccc2S(=O)(=O)N([C@H](C)CO)C[C@@H]1C | inactive |
| COc1ccc(S(=O)(=O)N2C[C@@H](O)COC[C@H]3O[C@H](CC(=O)NCc4ccc(Cl)c(Cl)c4)CC[C@@H]32)cc1 | inactive |
| C[C@@H]1CN([C@H](C)CO)C(=O)c2cc(NC(=O)Nc3cccc4ccccc34)ccc2O[C@H]1CN(C)C(=O)Nc1ccc2c(c1)OCO2 | inactive |
| O=C(C[C@@H]1C=C[C@@H](NC(=O)c2cccnc2)[C@@H](CO)O1)NCCN1CCCCC1 | inactive |
| COc1ccc2c3c([nH]c2c1)[C@@H](CO)N(Cc1ccc(cc1)Cl)C[C@]13CCN(CCc2ccccc2)CC1 | active |
| C[C@H]1CN([C@@H](C)CO)C(=O)c2cccc(NC(=O)c3ccc(-c4nccs4)cc3)c2O[C@@H]1CN(C)C(=O)Nc1ccc(F)cc1 | inactive |
| COc1ccc(CN(C)C[C@@H]2Oc3ccc(NC(=O)Cn4cnnn4)cc3CC(=O)N([C@H](C)CO)C[C@H]2C)cc1 | inactive |
| C[C@H]1CN([C@@H](C)CO)C(=O)c2cccc(NC(=O)c3nc4ccccc4s3)c2O[C@H]1CN(C)S(=O)(=O)c1cn(C)cn1 | inactive |
| CN(C)CCCNC(=O)C[C@@H]1CC[C@H]2[C@@H](COc3ccc(NC(=O)c4ccc5c(c4)OCO5)cc3C(=O)N2C)O1 | inactive |
| C[C@@H]1CCCCO[C@H](CN(C)C(=O)C2CCCCC2)[C@H](C)CN([C@@H](C)CO)C(=O)c2cc(NC(=O)Nc3ccc(F)cc3)ccc2O1 | inactive |
| C=C1C(=O)OC2CC3(C)CCCC(C)C3=CC12 (stereo not given) | active |
| C[C@@H]1CN([C@@H](C)CO)C(=O)c2cc(NC(=O)CCC(F)(F)F)ccc2O[C@@H](C)CCCCO[C@H]1CN(C)Cc1ccncc1 | inactive |
| C[C@@H]1CN([C@H](C)CO)C(=O)c2cccc(NC(=O)CCCCCC(=O)Nc3ccccc3N)c2O[C@@H]1CN(C)CC1CCCCC1 | inactive |
| CCNC(=O)c1cccc(NS(C)(=O)=O)c1 | inactive |
| CCOC(=O)[C@H]1C/C=C/C[C@H](C(=O)OCC)C(=O)O[C@H]2[C@@H](OC)O[C@H](CO)[C@@H](OC(=O)Nc3cccc(F)c3)[C@@H]2OC1=O | active |
| C[C@H]1CCCCO[C@@H](CN(C)C(=O)Nc2ccc(C(F)(F)F)cc2)[C@@H](C)CN([C@@H](C)CO)C(=O)c2cc(NC(=O)Cc3ccccc3)ccc2O1 | inactive |
| C[C@H]1CN([C@@H](C)CO)C(=O)Cc2cc(NS(=O)(=O)c3cccs3)ccc2O[C@H]1CN(C)Cc1ccc(-c2ccccc2)cc1 | inactive |
| C[C@@H]1CN([C@H](C)CO)C(=O)c2c(c3ccccc3n2C)-c2ccccc2CO[C@@H]1CN(C)C(=O)Nc1ccc(-c2ccccc2)cc1 | inactive |
| Cc1noc(C)c1NC(=O)N(C)C[C@@H]1Oc2ccc(NC(=O)CCN3CCOCC3)cc2C(=O)N([C@@H](C)CO)C[C@H]1C | inactive |
| CN1CCN(C(=O)C[C@H]2CC[C@@H]3[C@H](COc4ccc(NC(=O)c5ccc(F)c(F)c5)cc4C(=O)N3C)O2)CC1 | inactive |
| COc1ccc(S(=O)(=O)N(C)C[C@H]2OCCCC[C@H](C)Oc3ccc(NC(=O)Nc4ccc5c(c4)OCO5)cc3C(=O)N([C@H](C)CO)C[C@@H]2C)cc1 | inactive |
| C[C@@H]1CCCCO[C@@H](CN(C)S(C)(=O)=O)[C@H](C)CN([C@@H](C)CO)C(=O)c2cc(NS(C)(=O)=O)ccc2O1 | inactive |
| COc1cccc(S(=O)(=O)N(C)C[C@H]2Oc3ncc(-c4cccc(C(=O)N(C)C)c4)cc3C(=O)N([C@H](C)CO)C[C@@H]2C)c1 | inactive |
| Cc1ccc(S(=O)(=O)N(C)C[C@@H]2OCCCC[C@H](C)Oc3ccc(NC(=O)NC4CCCCC4)cc3C(=O)N([C@@H](C)CO)C[C@H]2C)cc1 | active |

| Structure (SMILES) | cytotoxicity call |
| --- | --- |
| C[C@@H]1CN([C@H](C)CO)C(=O)c2cc(NC(=O)Nc3ccc(C(F)(F)F)cc3)ccc2O[C@@H]1CN(C)Cc1ccc(C(=O)O)cc1 | inactive |
| CO[C@H]1CN(C)C(=O)c2cc(NC(=O)Nc3cccc(Cl)c3)ccc2OC[C@H](C)N(C(=O)Nc2c(C)noc2C)C[C@@H]1C | inactive |
| C[C@@H]1CN([C@H](C)CO)C(=O)c2cc(NS(=O)(=O)c3cn(C)cn3)ccc2O[C@@H]1CN(C)S(=O)(=O)c1cccs1 | inactive |
| COc1ccc(NC(=O)Nc2ccc3c(c2)[C@H]2C[C@H](CC(=O)NCc4ccccn4)O[C@@H](CO)[C@H]2O3)cc1 | inactive |
| CNC[C@@H]1OCCCC[C@H](C)Oc2ccc(NS(=O)(=O)c3cn(C)cn3)cc2C(=O)N([C@@H](C)CO)C[C@@H]1C | inactive |
| CCN(CC)CCOC(=O)C(Cc1cccc2ccccc12)CC1CCCO1.O=C(O)C(=O)O (stereo not given) | active |
| C[C@@H]1CN([C@H](C)CO)C(=O)c2cc(C#CCc3ccccc3)cnc2O[C@H]1CN(C)C(=O)C1CCOCC1 | inactive |
| Cc1ccc(S(=O)(=O)Nc2ccc3c(c2)C(=O)N([C@H](C)CO)C[C@H](C)[C@H](CN(C)Cc2ccc(-c4ccccc4)cc2)O3)cc1 | active |
| C[C@H](CO)N1C[C@H](C)[C@H](CN(C)Cc2ccncc2)OCCCC[C@H](C)Oc2ccc(NC(=O)Nc3ccc(C(F)(F)F)cc3)cc2C1=O | active |
| O=C(C[C@@H]1CC[C@H]2[C@@H](COC[C@@H](O)CN2C(=O)c2ccc3c(c2)OCO3)O1)NCCN1CCCCC1 | active |
| Cc1noc(C)c1NC(=O)N(C)C[C@@H]1OCCCC[C@H](C)Oc2ccc(NS(=O)(=O)c3ccccc3)cc2C(=O)N([C@H](C)CO)C[C@@H]1C | inactive |
| C[C@@H]1CN([C@H](C)CO)C(=O)c2cccc(NC(=O)CCCCCC(=O)Nc3ccccc3N)c2O[C@H]1CN(C)S(C)(=O)=O | inactive |
| C[C@H](CO)N1C[C@H](C)[C@H](CN(C)S(=O)(=O)c2cccs2)OCCCC[C@H](C)Oc2ccc(NC(=O)CCC(F)(F)F)cc2C1=O | inactive |
| CCC(=O)N1CCC[C@H](C(=O)O)C1 | inactive |
| C[C@H]1CN([C@@H](C)CO)S(=O)(=O)c2ccc(C#Cc3ccccc3)cc2O[C@H]1CN(C)S(=O)(=O)c1cn(C)cn1 | inactive |
| C[C@H]1CN([C@@H](C)CO)C(=O)Cc2cc(NC(=O)Cc3cn(C)c4ccccc34)ccc2O[C@@H]1CN(C)Cc1ccc(-c2ccccc2)cc1 | inactive |
| O=C(C[C@@H]1CC[C@@H](NC(=O)CN2CCOCC2)[C@H](CO)O1)NCc1cccc(F)c1 | inactive |
| C[C@@H]1CN([C@@H](C)CO)C(=O)c2cc(NC(=O)Nc3ccc(C(F)(F)F)cc3)ccc2O[C@H]1CN(C)Cc1ccc(C(F)(F)F)cc1 | active |
| C[C@@H]1CCCCO[C@H](CN(C)C(=O)C2CCCCC2)[C@@H](C)CN([C@H](C)CO)C(=O)c2cc(NC(=O)NC3CCCCC3)ccc2O1 | inactive |
| C[C@H]1CN([C@@H](C)CO)C(=O)Cc2cc(NC(=O)CCC(F)(F)F)ccc2O[C@@H]1CN(C)Cc1ccc(C(F)(F)F)cc1 | inactive |
| O=C(O)c1c(Br)c(Br)c(Br)c(Br)c1-c1c2ccc(=O)cc-2oc2cc(O)ccc12 | inactive |
| C[C@@H]1CN([C@@H](C)CO)C(=O)c2cc(N(C)C)ccc2O[C@H]1CN(C)S(=O)(=O)c1ccc(Cl)cc1 | inactive |

— the antibiotic and cytotoxicity screens of Wong et al. (2023)
